Test results published in PubChem BioAssay AID1008 (NMMLSC, 2008).
Among all 190,000 compounds or so, about 240 (0.13%) were called active. Cut-off read from the data, not from the text of the source: active = inhibition above about 40%. The sample as a whole holds a higher share of actives than the screen did.

Target: Bcl-2-related protein A1 (Homo sapiens) (UniProt Q16548)
Experiment: inhibitors of Bim binding to Bfl-1, primary screen, biochemical, multiplexed, bead-based flow cytometry (AID 1008);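 note: 0% = wells without compound plus tracer and 100% = blocker peptide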
Details: Bim-Bfl-1 binding inhibition, at 10 µM, hits give high values

Bcl-2-related protein A1 (Homo sapiens), sequence (Q16548 whole entry, looked up): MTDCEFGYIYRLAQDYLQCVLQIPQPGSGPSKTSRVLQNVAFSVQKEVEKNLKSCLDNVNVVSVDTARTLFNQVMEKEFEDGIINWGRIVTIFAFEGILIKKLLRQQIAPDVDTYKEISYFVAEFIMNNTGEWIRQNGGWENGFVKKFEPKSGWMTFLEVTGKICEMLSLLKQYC

inhibition, inactive:
CCO[C@H]1OC(C(=O)N2CCCCCCC2)=C[C@@H](c2ccc(C(F)(F)F)cc2)[C@@H]1CCCO -7%, O=C(O)c1cccc(N2C(=O)Nc3ccccc3N2O)c1 0%, c1ccc(-c2cc3c(NCC4COc5ccccc5O4)ncnc3s2)cc1 (stereo unspecified) -5%, Cn1c(=O)c2c(ncn2CC(=O)N/N=C/c2cn[nH]c2-c2ccc(F)cc2)n(C)c1=O -3%, COc1cc(OC)c(C(=O)OCC(=O)N2CC(=O)Nc3ccccc32)cc1OC -1%, CN(C)C(=O)CSc1n[nH]c(-c2ccco2)n1 2%, Cc1ccc(N(C(=O)c2ccc(CN3CCOCC3)o2)C(C(=O)NCCC(C)C)c2cccs2)c(C)c1 (stereo unspecified) -7%, CO/N=C/CC(=O)c1ccc(OC)cc1 -2%, O=C(O)CC(Cc1ccccc1)C(=O)Nc1ccc([N+](=O)[O-])cc1 (stereo unspecified) -14%, CCC(O)C1CCN(Cc2cn(-c3ccc(OC)cc3)nc2-c2cccc(F)c2)CC1 (stereo unspecified) -8%, CN(C(=O)CSc1nnc(Nc2ccccc2)s1)C1CCS(=O)(=O)C1 (stereo unspecified) -5%, COc1cccc(NC(=O)Cn2c3ccccc3c3nc4n(c(=O)c32)CCS4)c1 2%, CCn1c(CNC(=O)c2ccco2)nnc1SCC(=O)Nc1cccc(F)c1 -1%, COc1ccc(CC(=O)NCc2nnc(SCC(=O)Nc3ncc(C)s3)n2C)cc1 -5%, Cc1ccccc1NC(=O)CN1C(=O)N/C(=C\c2cccn2-c2cccc(C(=O)O)c2)C1=O -3%, COc1cc(NC(=S)NCCSc2ccc(C)cc2)cc(OC)c1 -1%, Nc1nc(CC(=O)CSc2ccc(Cl)cc2)nc(Nc2ccc(F)cc2)n1 -12%, COc1cccc(CNC(=O)CCC2CCCN(Cc3ccc(OC(F)F)cc3)C2)c1 (stereo unspecified) -4%, CN(c1ccc2nc3ccccc3c(=O)n2n1)C1CCCCC1 -3%, OC1CCCN(c2ncnc3c2nnn3Cc2c(F)cccc2Cl)C1 (stereo unspecified) 4%, O=C1N/C(=C/c2cccn2-c2ccccc2)C(=O)N1c1cccc(Cl)c1 -2%, COC(c1ccccc1)c1nnc(CCC(=O)N2CCN(CCOc3ccccc3)CC2)o1 (stereo unspecified) -5%, COc1cc(/C=N/NC(=S)Nc2cccnc2)cc(OC)c1O 7%, CCOC(=O)c1ccccc1NC(=O)CSc1nc2ccccc2c(=O)[nH]1 -3%, CC(=O)C1=C(C)NC2=C(C(=O)CC(C)(C)C2)C1C (stereo unspecified) -2%, S=c1ccc2ccccc2[nH]1 -4%, O=C(CSc1ncnc2scc(-c3ccccc3)c12)NCc1ccc2c(c1)OCO2 0%, CCc1ccc(C(=O)OCC(=O)NCC(F)(F)F)cc1 -3%, CN(c1ccc(C(=O)NCc2ccccn2)cc1)S(C)(=O)=O -18%, Cc1ccc(-c2csc(NC(=O)Cn3[nH]c(=O)c4ccccc4c3=O)n2)cc1 -4%, Cc1cc(Cl)c(S(=O)(=O)Nc2ccc3c(c2)OCCO3)cc1OCC(N)=O -2%, CC(=O)Nc1ccc(NC(=S)NC(=O)/C=C/c2ccccc2)cc1 -3%, CCCCNC(=S)N/N=C1\CCCCc2ccccc21 0%, Cc1ccc(C2CCN(C(=S)Nc3cccc(Cl)c3)C2)cc1 (stereo unspecified) -4%, Nc1nc(SCc2ccc([N+](=O)[O-])cc2)c2ncn(C3OC(CO)C(O)C3O)c2n1 (stereo unspecified) -10%, COc1ccc(CNc2c(CO)cnc3c2cnn3C)cc1 -3%, CSCCC(NC(=O)c1cc([N+](=O)[O-])cc([N+](=O)[O-])c1)c1nc2ccccc2[nH]1 (stereo unspecified) -16%, O=c1[nH]n2c(=O)c3c([nH]c2c1N=Nc1ccccc1)CCC3 0%, Cc1ccc(NC(=O)Cn2c(=O)n(CCC(=O)NC3CCN(Cc4ccccc4)CC3)c(=O)c3ccccc32)cc1 -9%, O=C(NCC1CCN(Cc2ccccc2Cl)CC1)Nc1cccc(Cl)c1 -6%, Cc1[nH]c2ccccc2c1SCC(=O)Nc1nccs1 -5%, O=C(CCC(=O)Nc1ccccc1)N/N=C/c1ccccc1F -4%, O=C(Cn1nc(CNc2ccc(Cl)cc2)[n+]2c1CCCCC2)c1ccc(Cl)cc1 -16%, Cc1cccc(C)c1N1CCN(S(=O)(=O)N2CCCCC2)CC1 -3%, CN1CCN(S(=O)(=O)c2cccc(C(=O)N3CCc4ccccc43)c2)CC1 1%, CC(/C=N/NC(=O)c1cc(-c2ccc3ccccc3c2)n[nH]1)=C\c1ccco1 8%, COc1ccc(N2C(=O)C(CC(=O)Nc3ccc(F)cc3)N(CCc3cccs3)C2=O)cc1 (stereo unspecified) -3%, CCCCNS(=O)(=O)c1ccc2nc(SCC(=O)Nc3cc(C)cc(C)c3)[nH]c2c1 -1%, COc1ccc(CNC(=O)COC(=O)/C=C/c2ccc(S(=O)(=O)N3CCOCC3)cc2)cc1 -3%, CC(C)(C)NCCCOc1ccc(Cl)cc1C(C)(C)C -1%, CCOC(=O)c1cnc2[nH]c3ccccc3n2c1=O -8%, O=C(/C=C/c1ccc(Cl)cc1)Nc1ccc(Br)cn1 -6%, Cc1cc(Cl)c(S(=O)(=O)NCCC(=O)O)cc1OCC(N)=O -15%, Cc1nn(-c2ccccc2)c(NC(=O)c2cccs2)c(-c2ccc(Cl)cc2)c1=O -7%, Cc1ccc(SCCC(=O)NCc2ccccn2)cc1 4%, O=[N+]([O-])c1cccc(-c2nnc3c4ccccc4c4ccccc4n23)c1 -7%
